In ChEMBL document CHEMBL4513216, “Probing the Open Global Health Chemical Diversity Library for Multistage-Active Starting Points for Next-Generation Antimalarials” (ACS Infect Dis, 2020) one finds INHIBITION data, which are given here for 106 compounds.

Structures are written as SMILES. Screen size: about 69,000 compounds; about 8,600 (12%) showed an effect of 50% or more. The full list was thinned out, with strong results kept by preference.

The test system of this assay is Plasmodium berghei. The assay is described as follows: Screen against P. berghei liver stage (PbLuc), transformed with Luciferase, at 10uM. The format is functional, HepG2. Conditions: tested at 10 uM.
In the case of `Cn1cnc2c1CCN(Cc1nc(-c3ccco3)no1)C2`, the INHIBITION was found to be 45.1%.
To `O=C1CC(c2cccs2)Cc2[nH]c(=O)ccc21` (stereo unspecified) belongs -32.1%; to `O=C(O)[C@H]1C[C@H](C(=O)NCc2ccncc2)CN(CCC(F)(F)F)C1`, -78.5%.
To `Cc1cccc(CN2CCN(c3ncnc4[nH]ccc34)CC2CCO)n1` (stereo unspecified) belongs 58.1%.
To `Cc1ccc(C(=O)N2CC(Oc3ccccc3C)C2)s1` belongs 18.4%; to `Cc1occc1C(=O)Nc1cccc(C(=O)OCC2CCCN2)c1` (stereo unspecified), -24.7%; to `CN(Cc1ccc(Cl)c(Cl)c1)C(=O)CNC(N)=O`, -36.3%.
As to `CC(C)(C)Oc1ccc(CN)c(C(F)(F)F)c1`, the INHIBITION stood at 30.8%.
Regarding `NC(=O)c1cccc(CCNC(=O)N2Cc3ccccc3C2)c1`, the INHIBITION is reported as 26.5%.
To `CCN(C)C(=O)c1ccc(N(C)Cc2cc(-c3ccncc3)no2)nc1` belongs 5.17%; to `Cc1noc(-c2cccnc2N(C)Cc2cscn2)n1`, 68.8%; to `CC(C)COCC1CN(Cc2ccsc2)Cc2ncn(C)c21` (stereo unspecified), 16.4%.
To `O=C(Nc1cnn(-c2ccccc2Cl)c1)NC1CCC(O)CC1` (stereo unspecified) belongs -66.7%; to `COc1cc(CNC(=O)c2cc(Cl)ccc2F)ccn1`, 11.4%.
Regarding `Cc1cnc(NCc2csc(C(C)C)n2)nc1-c1cnn(C)c1`, the INHIBITION came out at 58.5%.
To `CCOCCCNS(=O)(=O)c1ccc2c(c1)NC(=O)C(C)O2` (stereo unspecified) belongs 2.55%; to `CC(=O)c1cccc(OCCCC(=O)N(C)Cc2cnc(C)s2)c1`, 55.4%.
For `c1coc(-c2nnc(CN3CCCC3Cn3cncn3)o2)c1` (stereo unspecified), the INHIBITION came out at 17.5%.
With `Cc1noc2ncc(C(=O)NCC3CCCOC3)cc12` (stereo unspecified), the INHIBITION is listed as -6.45%.
To `CC(=O)N1C[C@@H](c2ccsc2)[C@@H]2CN(Cc3cccc(Cl)c3)CC[C@@H]21` belongs 65.5%; to `CSc1ccc(C(CN)N2CCc3sccc3C2)cc1` (stereo unspecified), 66.3%.
To `C[C@@H](O)[C@H](NC(=O)c1csc2nc(-c3ccccc3F)cn12)C(N)=O` belongs 76.9%; to `O=C1CC2(CCN(C(=O)c3ccncc3)CC2)Oc2c(Cl)cc(Cl)cc21`, -29%.
To `COc1ccc(C(C)NC(=O)C2CCN(S(C)(=O)=O)CC2)cc1C` (stereo unspecified) belongs 68.1%; to `Cc1nn(C)c(C)c1C1CCCN1Cc1nc(-c2cccs2)no1` (stereo unspecified), -2.53%.
Turning to `c1ccc(CCN2C[C@@H]3OCCN(c4ncccn4)[C@@H]3C2)cc1`, the INHIBITION was found to be 76.5%.
As for `CN(C)[C@@H]1CCN(C(=O)c2ccccn2)[C@H]1Cc1cnn(C)c1`, the INHIBITION was determined as 20.6%.
To `COCc1nc(C(=O)N2CCCC(n3ccnc3C)C2)cs1` (stereo unspecified) belongs -23.9%; to `Cc1cccc(CN2CCN3C[C@H](Oc4cncnc4)C[C@H]3C2)n1`, 37.6%; to `COc1cccc(S(=O)(=O)NC(=O)COC2CCCCC2)c1`, 1.78%.
As to `COc1ccnc(N2CCN(C(C)c3nc(C)no3)CC2)n1` (stereo unspecified), the INHIBITION came to 22.6%.
To `CCOc1cncc(NCCc2nnc3ccccn23)n1` belongs 43.4%; to `Cc1ccccc1OC1CN(Cc2c(C)nc3ccccn23)C1`, 91.8%.
To `COCCc1ncc(CN2CCCC(C(=O)c3ccccc3)C2)cn1` (stereo unspecified) belongs 36.8%; to `COc1cccc2cc(CNC(=O)N3CCS(=O)(=O)CC3)oc12`, 23.5%; to `CC(C)NC(=O)CC1COC2(CCN(Cc3ccccc3)CC2)C1` (stereo unspecified), 21.6%.
To `CN(CCn1ccc2ccccc21)C(=O)CS(C)(=O)=O` belongs 34.1%; to `Cc1cc(CS(=O)(=O)C(C)C(=O)N(C)c2ccccc2)on1` (stereo unspecified), 59.4%.
For the compound `O=C(Nc1ccc(N2CCOCC2)nc1)N1CCc2sccc2C1`, the INHIBITION is recorded as -17.9%.
On to `Cc1nc(N2CCC3(CCCNC3=O)C2)nc2c1CCCC2` (stereo unspecified), for which the INHIBITION turned out to be 47.5%.
To `Oc1cccc2ccc(CN3CCC4(CCNCC4)C3)nc12` belongs 15.9%; to `Cc1nn(C)c(C)c1CC(=O)NCc1ccnc(OC2CCCC2)c1`, 25.3%.
To `Cc1nc2c(c(Nc3ccccn3)n1)CN(S(C)(=O)=O)CC2` belongs -10.4%; to `COc1ccc(Cl)cc1CN(CC(N)=O)C(C)C`, -6.04%.
As for `Cc1nc(CNC2CCCN(c3cccnn3)C2)no1` (stereo unspecified), the INHIBITION is on record as 26.5%.
Regarding `CCC(CC#N)n1ccc(C(F)(F)F)n1` (stereo unspecified), the INHIBITION was 21.9%.
`Cc1cc2c(cc1CNC(Cc1cccs1)c1nccs1)OCO2` (stereo unspecified): the INHIBITION is reported as 28.375%.
Turning to `Cc1ccc(Cl)cc1N1CCC(CNC(=O)CCn2ccnc2)C1` (stereo unspecified), the INHIBITION is recorded as 31.8%.
Regarding `COc1ccc(Oc2cncc(C3CCCN3C(C)=O)n2)cc1` (stereo unspecified), the INHIBITION was determined as -3.98%.
In the case of `COc1cccc(C=CCCN2CCC(C(=O)N3CCCC3)CC2)c1`, the INHIBITION stood at -16.1%.
For the compound `CCn1cnnc1CNC(=O)NC(c1cccs1)C1CCCC1` (stereo unspecified), the INHIBITION is on record as -9.76%.
For `Cc1cccc(NC(=O)CNC(=O)Cn2ncc(Cl)c(Cl)c2=O)c1C`, the INHIBITION is 5.14%.
To `Cc1ccccc1C1(CNC(=O)c2cccc(S(C)(=O)=O)c2)CC1` belongs -8.22%.
As for `O=C(O)c1ccc2[nH]cc(CN3CCOCC3)c2c1`, the INHIBITION is listed as -9.76%.
To `CN1CCN([C@@H]2CCN(C3CCOC3)[C@H]2Cc2cnn(C)c2)CC1` (stereo partly specified) belongs 24.9%; to `CSc1ccccc1-n1ccnc1-c1cn(C2CCNCC2)nn1`, 3.96%; to `CC(=O)N(C)C1CCN(C(=O)NCCc2cc(F)ccc2F)CC1`, -6.67%.
For `CN(C)S(=O)(=O)N1C[C@H]2CC[C@@H](C1)N(Cc1ccc(F)c(F)c1)C2`, the INHIBITION amounted to 0.825%.
To `c1cc2nccc(CC3CCCN(Cc4ncc[nH]4)CC3)c2cn1` (stereo unspecified) belongs 32.4%; to `Cc1nn(CCO)cc1CN1CCCN(C2CCCC2)CC1`, 12.8%; to `COCCC(=O)N1CC2(CCN(Cc3cccc(Cl)c3)CC2)C1`, 15.9%.
For `O=C(COc1ccccc1)NCC1CC1`, the INHIBITION was 3.63%.
To `COc1ncccc1NC(=O)NCC1CC1` belongs 12.2%; to `Cc1csc(CNC(=O)N(C)Cc2cnn(C)c2)n1`, 54.4%; to `Cc1cc(=O)n(CCNC(=O)c2ccccc2Cl)cn1`, -62.1%.
As to `COc1ccc(-c2cc(C3CCNCC3)ccn2)cc1`, the INHIBITION amounted to 23.9%.
Take `CCc1cc(N[C@@H](CO)C(N)=O)n2nc(C)c(C)c2n1`: the INHIBITION is recorded as 54.4%.
To `COc1ccc(OC)c(C(O)CNC(=O)Nc2cc(C)nn2C)c1` (stereo unspecified) belongs 10.35%.
To `CCCN1CCN(C(=O)c2cnccn2)[C@H]2CS(=O)(=O)C[C@H]21` belongs 51.8%.
To `Cc1ccc(CN2CCc3c(CN(C)C)n[nH]c3C2)s1` belongs 13.7%; to `COc1ccnc(N2CCN(C(=O)COCC(F)(F)F)CC2)n1`, -2.725%; to `COc1ccc(-n2cnnc2SCC(C)(C)O)cn1`, 1.28%.
As for `CCOC[C@]12COC[C@H]1CN(Cc1cccc(OC)c1)C2`, the INHIBITION is on record as 56.7%.
To `COCCc1noc(CN2CCCC2Cn2nc(C)cc2C)n1` (stereo unspecified) belongs 1.75%; to `CCn1c(C2CCN(C(=O)c3cc(CC(C)C)on3)CC2)nn(C)c1=O`, 21.8%; to `Cc1ccc(CN2CCO[C@H]3[C@H](OCc4cccnc4)CC[C@@H]32)o1`, 56.4%.
To `CCc1nc(C2CCCN2C(=O)CCc2c(C)noc2Cl)no1` (stereo unspecified) belongs 1.78%; to `CCn1cnnc1C1CCN(C(=O)c2cc(F)ccc2OC)CC1`, 33.3%; to `CN(Cc1nc(Cc2ccccc2F)no1)CC1Cc2ccccc2O1` (stereo unspecified), 52%.
Turning to `CC(=O)c1ccc(CN2CC(Oc3ccccc3C)C2)cc1`, the INHIBITION worked out at 52%.
Take `COc1ccc(C(C)NCc2ccsc2)cc1Cn1cccn1` (stereo unspecified): the INHIBITION is recorded as 10.6%.
To `COc1ccccc1OCCC(=O)N1CCCC1Cn1cccn1` (stereo unspecified) belongs 33.3%.
To `CCn1ncc(CN2CCc3nc(-c4cccnc4)nc(O)c3C2)c1C` belongs 29.2%; to `CC(=O)N1CCCN(Cc2ccon2)c2ccccc21`, 32.3%; to `O=C(Nc1cc[nH]n1)c1ccc(COCC(F)(F)F)cc1`, -17.8%.
As to `NC(=O)C1CCCN(C(=O)c2ccn(-c3ccc(F)cc3)n2)C1` (stereo unspecified), the INHIBITION was 0.914%.
To `Cn1cnnc1SC1CCc2ccccc2NC1=O` (stereo unspecified) belongs 34.3%; to `CCc1nc2ccccc2c(=O)n1CC1(O)CCN(C(=O)C(C)C)CC1`, 35.2%; to `CCc1ccc2nc(NCCCN(CCO)CCO)cc(C)c2c1`, 42%.
To `CCCC(C)CN1CCC(n2cc(CCCO)nn2)CC1` (stereo unspecified) belongs 13.7%; to `CCc1nc(C)c(C(=O)NCCNC(=O)Cc2cccc(F)c2)s1`, -27.9%; to `CC(=O)N1CCN(C(=O)NC(C)C)CC2(CNC(=O)C2)C1` (stereo unspecified), -2.17%.
Consider `Cc1nc(N2CCCOC(Cn3cccn3)C2)c2sccc2n1` (stereo unspecified), for which the INHIBITION amounted to 65.7%.
To `COc1ccc(-c2nnsc2C(=O)N2CCN(C(C)=O)CC2)cc1` belongs 2.49%.
To `Cc1nc(CN2C(=O)COC3(CCN(C)CC3)C2C)cs1` (stereo unspecified) belongs 8.03%; to `COc1ccc(C2SCC(=O)N2c2ncc(C)s2)cc1` (stereo unspecified), 24.7%; to `CS(=O)(=O)NC1(CCc2ccc(NC(=O)C3CC3)nc2)CCCCC1`, 40.6%.
As to `CCC(C)N(Cc1cccnc1)Cc1ccccc1Cn1cccn1` (stereo unspecified), the INHIBITION was 31.3%.
To `CCC1CN(CC(=O)NCCN2CCCC2)c2ccccc2S1` (stereo unspecified) belongs 18.3%; to `Cc1cccc(CN2CC[C@H]3CO[C@H](CNC(=O)N(C)C)[C@H]3C2)c1`, -4.88%.
Consider `COc1cc(CNCCc2nc(C)cs2)cc2c1OCCO2`, for which the INHIBITION was 31%.
To `COc1ccc(Br)cc1S(=O)(=O)N(C)Cc1ccc(N(C)C)cc1` belongs 5.76%; to `O=C(NCCC1CCN(CC(F)(F)F)CC1)C1CCCOC1` (stereo unspecified), -10.3%.
To `CCOCc1cnc2n1CCN(Cc1scnc1C)C2C` (stereo unspecified) belongs 20.1%; to `CC(CN1CCOCC1)NCC1CCN(c2cnn(C)c(=O)c2)CC1` (stereo unspecified), 33.5%.
To `CCOc1cc(F)ccc1NC1CCN(CC(F)(F)F)C1=O` (stereo unspecified) belongs -6.51%.
